PubChem BioAssay (Tox21)
Records with an inconclusive call do not appear. Active and inactive are the calls of the source. Unless noted, calls come from the whole dose curve; as a rule, active = well fitted curve in the direction sought with a large enough effect in the repeat runs; inconclusive = weak or mixed curves; inactive = no such curve, though single readings can be large; an effect the other way counts as inactive or inconclusive.

Key:
[1] = qHTS assay to identify small molecule antagonists of the thyroid receptor (TR) signaling pathway - cell viability counter screen (AID 743064); note: nearly all actives have a fitted effect of over 50% in size
Outline: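 Counter screen for cytotoxicity: compound plus T3 (1 nM final) on GH3.TRE-Luc cells, 23.5 h at 37 °C, then fluorescence viability readout with CellTiter-Fluor.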

[2] = qHTS assay to identify small molecule antagonists of the thyroid receptor (TR) signaling pathway (AID 743065); note: series mostly up to about 70 µM; nearly all actives have a fitted effect of over 55% in size
Outline: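 GH3.TRE-Luc rat pituitary cells (two TREs driving luciferase) were dosed with compound, then stimulated with 1 nM T3 (final) for 23.5 h at 37 C. ONE-Glo luminescence was the read-out, with CellTiter-Fluor fluorescence as the cytotoxicity counter-screen.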

[3] = system: thyroid hormone receptor (rat, GH3 cells); assay: qHTS assay to identify small molecule agonists of the thyroid receptor (TR) signaling pathway (AID 743066; calls by dose curve)
[4] = qHTS assay to identify small molecule antagonists of the estrogen receptor alpha (ER-alpha) signaling pathway - cell viability counter screen (AID 743074; calls by dose curve;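 note: HEK293 cells carrying ER-alpha-UAS-bla reporter stimulated with 17beta-estradiol; nearly all actives have a fitted effect of over 45% in size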)
[5] = qHTS assay to identify small molecule antagonists of the estrogen receptor alpha (ER-alpha) signaling pathway using the BG1 cell line - cell viability counter screen (AID 743081);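 note: compound given together with 17beta-estradiol as the ER stimulus; series mostly up to about 70 µM; nearly all actives have a fitted effect of over 45% in size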
Aromatase (Homo sapiens) = Aromatase (Homo sapiens) (UniProt P11511); assay: qHTS assay to identify aromatase inhibitors (AID 743083); note: series mostly up to about 70 µM; nearly all actives have a fitted effect of over 55% in size
[6] = qHTS assay to identify aromatase inhibitors - cell viability counter screen (AID 743084);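 note: cells stimulated with testosterone during compound exposure; nearly all actives have a fitted effect of over 55% in size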
[7] = target: Aryl hydrocarbon receptor (Homo sapiens) (UniProt P35869); assay: qHTS assay to identify small molecule that activate the aryl hydrocarbon receptor (AhR) signaling pathway (AID 743085); note: nearly all actives have a fitted effect of over 15% in size; note: potency is the fitted concentration of half-maximal effect;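 for activation: HG2L7.5c1 human HepG2 liver cells with stably integrated DRE-driven firefly reporter; series mostly up to about 70 µM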
Outline: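 Measured in HG2L7.5c1 cells: CellTiter-Fluor signal (30 min incubation, 37C) for viability, then luciferase luminescence (30 min, room temperature). Compound contact time was 24 h at 37C, following a 5 h pre-incubation.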

[8] = qHTS assay to identify small molecule that activate the aryl hydrocarbon receptor (AhR) signaling pathway - cell viability counter screen (AID 743086);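 note: HepG2 liver cells carrying the AhR DRE luciferase reporter; series mostly up to about 70 µM; nearly all actives have a fitted effect of over 45% in size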
Outline: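 HepG2-AhR-luc (HG2L7.5c1) cells, 4000/well, treated 24 h at 37 C with compound; viability measured as CellTiter-Fluor fluorescence after 30 min in the same wells as the luciferase read.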

[9] = target: Peroxisome proliferator-activated receptor gamma (Homo sapiens) (UniProt P37231); assay: qHTS assay to identify small molecule agonists of the peroxisome proliferator-activated receptor gamma (PPARg) signaling pathway (AID 743094; active = well fitted activation curve with a large enough effect in the signal ratio in the repeat runs, not every such curve was filed as active; the % refers to the signal ratio)
Outline: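 Following 5 h plating at 37C, PPARg-bla HEK293H cells receive compound or DMSO for 17 h; fluorescence intensity is recorded after LiveBLAzer B/G loading for 1 h at room temperature.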

[10] = target: Peroxisome proliferator-activated receptor gamma (Homo sapiens) (UniProt P37231); assay: qHTS assay to identify small molecule antagonists of the peroxisome proliferator-activated receptor gamma (PPARg) signaling pathway (AID 743191; calls by dose curve; note: series mostly up to about 63 µM; nearly all actives have a fitted effect of over 30% in size)
Outline: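 GeneBLAzer PPARg UAS-bla HEK293H cells, 5 h post-plating, exposed to compounds 17 h at 37C. LiveBLAzer B/G FRET substrate added for 1 h at room temperature; beta-lactamase reporter read by fluorescence intensity.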

[11] = qHTS assay to identify small molecule antagonists of the peroxisome proliferator-activated receptor gamma (PPARg) signaling pathway - cell viability counter screen (AID 743194); note: nearly all actives have a fitted effect of over 55% in size
Outline: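 Cytotoxicity counter screen in PPARg-bla HEK293H cells, same wells as reporter assay. Compounds plus 50 nM rosiglitazone (final) for 17 h at 37 C, then viability read by CellTiter-Glo luminescence.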

[12] = qHTS assay for small molecule agonists of the antioxidant response element (ARE) signaling pathway (AID 743202; active = well fitted activation curve with a large enough effect in the signal ratio in the repeat runs, not every such curve was filed as active; the % refers to the signal ratio; note: potency is the fitted concentration of half-maximal effect)
Outline: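 ARE-bla HepG2 cells (beta-lactamase reporter under the antioxidant response element), plated 5 hours, then exposed to compounds 16 hours at 37 C. LiveBLAzer B/G FRET substrate added for 2 hours at room temperature; fluorescence intensity read.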

[13] = qHTS assay for small molecule activators of the heat shock response signaling pathway - cell viability counter screen (AID 743209); note: nearly all actives have a fitted effect of over 50% in size
Outline: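 Counter screen for cytotoxicity in HeLa HSE-bla reporter cells. Treatment was 5 h at 37 C; viability was detected by luminescent ATP assay (CellTiter-Glo) in the same wells as the beta-lactamase read.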

[14] = qHTS assay for small molecule activators of the heat shock response signaling pathway (AID 743210; active = well fitted activation curve with a large enough effect in the signal ratio in the repeat runs, with a control signal flat, not every such curve was filed as active; the % refers to the signal ratio; note: series mostly up to about 63 µM)
Outline: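 HSE-bla HeLa cells (beta-lactamase reporter under heat shock response elements), plated overnight, then exposed to compounds 5 h at 37 C; LiveBLAzer B/G FRET substrate added, 2.5 h at room temperature, fluorescence intensity read.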

[15] = qHTS assay for small molecule agonists of the antioxidant response element (ARE) signaling pathway - cell viability counter screen (AID 743203; calls by dose curve; note: nearly all actives have a fitted effect of over 55% in size)
Outline: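 Compounds in DMSO were pinned onto ARE-bla HepG2 cells plated 5 hrs earlier at 2,000 cells/well. Sixteen hours later at 37C/5% CO2, CellTiter-Glo was added and luminescence measured after 30 min at room temperature.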
% is set by controls: 0 for no effect and ±100 for the full control effect.

Sequence of Peroxisome proliferator-activated receptor gamma (Homo sapiens) (P37231 whole entry, looked up): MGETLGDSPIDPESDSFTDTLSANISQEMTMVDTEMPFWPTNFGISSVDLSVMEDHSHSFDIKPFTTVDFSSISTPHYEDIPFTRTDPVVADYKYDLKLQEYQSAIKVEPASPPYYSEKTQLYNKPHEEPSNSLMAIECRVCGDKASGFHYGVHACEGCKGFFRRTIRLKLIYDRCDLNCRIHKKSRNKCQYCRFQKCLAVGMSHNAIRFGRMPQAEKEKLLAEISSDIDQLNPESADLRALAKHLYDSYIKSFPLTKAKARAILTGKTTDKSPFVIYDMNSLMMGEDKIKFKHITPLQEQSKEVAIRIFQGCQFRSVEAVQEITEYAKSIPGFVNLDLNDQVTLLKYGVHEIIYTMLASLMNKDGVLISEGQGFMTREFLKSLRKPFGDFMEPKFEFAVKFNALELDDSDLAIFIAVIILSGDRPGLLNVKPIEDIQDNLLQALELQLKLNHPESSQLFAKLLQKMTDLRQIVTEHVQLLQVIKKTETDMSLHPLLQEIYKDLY
Sequence of Aryl hydrocarbon receptor (Homo sapiens) (P35869 whole entry, looked up): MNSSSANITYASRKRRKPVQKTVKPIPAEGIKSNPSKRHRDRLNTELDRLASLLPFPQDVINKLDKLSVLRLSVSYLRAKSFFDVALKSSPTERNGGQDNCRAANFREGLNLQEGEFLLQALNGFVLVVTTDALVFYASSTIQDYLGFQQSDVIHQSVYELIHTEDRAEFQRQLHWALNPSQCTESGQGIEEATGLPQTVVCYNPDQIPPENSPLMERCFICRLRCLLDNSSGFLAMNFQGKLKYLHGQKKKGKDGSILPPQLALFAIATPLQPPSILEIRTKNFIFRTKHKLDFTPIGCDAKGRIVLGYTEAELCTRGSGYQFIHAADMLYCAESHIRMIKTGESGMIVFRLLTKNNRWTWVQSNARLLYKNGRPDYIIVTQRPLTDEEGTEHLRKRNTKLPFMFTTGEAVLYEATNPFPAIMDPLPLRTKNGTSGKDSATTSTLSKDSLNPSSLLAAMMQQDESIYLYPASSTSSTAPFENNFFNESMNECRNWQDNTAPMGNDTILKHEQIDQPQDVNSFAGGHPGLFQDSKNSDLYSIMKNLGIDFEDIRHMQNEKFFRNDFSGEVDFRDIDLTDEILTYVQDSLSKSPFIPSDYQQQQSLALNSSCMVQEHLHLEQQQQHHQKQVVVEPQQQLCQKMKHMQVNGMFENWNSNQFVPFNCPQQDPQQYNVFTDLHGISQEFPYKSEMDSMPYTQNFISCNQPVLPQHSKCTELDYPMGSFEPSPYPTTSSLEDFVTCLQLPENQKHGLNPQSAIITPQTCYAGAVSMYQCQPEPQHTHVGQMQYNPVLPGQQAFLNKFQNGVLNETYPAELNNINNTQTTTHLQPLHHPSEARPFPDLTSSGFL
Sequence of Aromatase (Homo sapiens) (P11511 whole entry, looked up): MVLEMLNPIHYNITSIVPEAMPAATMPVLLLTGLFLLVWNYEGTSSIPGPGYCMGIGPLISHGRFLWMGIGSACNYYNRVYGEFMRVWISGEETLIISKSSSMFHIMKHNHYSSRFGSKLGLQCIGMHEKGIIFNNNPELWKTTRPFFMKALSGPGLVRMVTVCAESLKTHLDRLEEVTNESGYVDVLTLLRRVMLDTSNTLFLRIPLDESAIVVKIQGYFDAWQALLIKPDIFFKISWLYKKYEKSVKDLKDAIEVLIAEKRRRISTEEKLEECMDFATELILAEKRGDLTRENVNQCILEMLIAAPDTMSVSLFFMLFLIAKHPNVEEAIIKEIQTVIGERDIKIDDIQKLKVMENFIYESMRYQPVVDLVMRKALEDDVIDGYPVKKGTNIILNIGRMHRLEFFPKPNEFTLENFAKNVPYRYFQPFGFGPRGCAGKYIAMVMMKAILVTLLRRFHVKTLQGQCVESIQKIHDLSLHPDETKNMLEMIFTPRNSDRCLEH

CCc1ccc(C=O)cc1
inactive: Potency [1] | Potency [2] | outcome [3] | outcome [4] | outcome [5] | Potency (Aromatase (Homo sapiens)) | Potency [6] | Potency [7] | Potency [8] | outcome [9] | Potency [10] | outcome [11] | Potency [12] | outcome [13] | outcome [14]

C=CC(OCC)OCC
inactive: Potency [1] | Potency [2] | outcome [3] | outcome [4] | outcome [5] | Potency (Aromatase (Homo sapiens)) | outcome [9] | outcome [11] | outcome [15] | outcome [13] | outcome [14]
active: Potency [7] 60.4 µM | Potency [12] 34 µM

C=COCCOCCOCCOC=C
inactive: Potency [1] | Potency [2] | outcome [3] | outcome [4] | outcome [5] | Potency (Aromatase (Homo sapiens)) | Potency [6] | Potency [7] | outcome [9] | Potency [10] | outcome [11] | Potency [12] | outcome [15]

CC(=O)c1sc(C)nc1C
inactive: Potency [1] | Potency [2] | outcome [3] | outcome [4] | outcome [5] | Potency (Aromatase (Homo sapiens)) | Potency [6] | Potency [7] | Potency [8] | outcome [9] | Potency [10] | outcome [11] | outcome [14]

CCC(C)(CCC(C)C)C(=O)O (configuration not stated)
inactive: Potency [1] | Potency [2] | outcome [3] | outcome [4] | outcome [5] | Potency [8] | outcome [11] | Potency [12] | outcome [15] | outcome [13]

O=C(O)c1cc(Br)c(O)c(Br)c1
inactive: Potency [1] | Potency [2] | outcome [3] | outcome [4] | outcome [5] | Potency (Aromatase (Homo sapiens)) | Potency [6] | outcome [9] | Potency [10] | outcome [11] | Potency [12] | outcome [15] | outcome [13] | outcome [14]

N[C@@H](COP(=O)(O)O)C(=O)O
inactive: Potency [1] | Potency [2] | outcome [3] | outcome [4] | outcome [5] | Potency (Aromatase (Homo sapiens)) | Potency [6] | Potency [7] | Potency [8] | outcome [9] | Potency [10] | Potency [12] | outcome [15] | outcome [13]

C[Si](C)=O
inactive: activity change, negative = cytotoxic [1] -4.47% [at 8.44 µM] | activity, negative = inhibition [2] 0.0327% [at 8.44 µM] | activation [3] 0.231% [at 8.08 µM] | activity, negative = cytotoxicity [4] 5.35% [at 6.72 µM] | activity change, negative = cytotoxicity [5] -7.83% [at 8.47 µM] | activity, negative = inhibition (Aromatase (Homo sapiens)) 11% [at 8.47 µM] | activity change, negative = cytotoxicity [6] -1.09% [at 8.47 µM] | activation [7] -0.45% [at 8.47 µM] | viability change, negative = cytotoxic [8] -0.537% [at 8.47 µM] | activation [9] -3.83% [at 7.08 µM] | ratio activity, negative = inhibition [10] 8.93% [at 5.95 µM] | activity change, negative = cytotoxicity [11] 17.1% [at 5.95 µM] | activation [12] -4.69% [at 8.36 µM] | activity change, negative = cytotoxicity [13] 6.74% [at 5.95 µM] | activation [14] -1.34% [at 5.95 µM]

OCCN(CCO)c1cccc(Cl)c1
inactive: Potency [1] | Potency [2] | outcome [3] | outcome [4] | outcome [5] | Potency (Aromatase (Homo sapiens)) | Potency [6] | Potency [7] | Potency [8] | outcome [9] | Potency [10] | outcome [11] | outcome [15] | outcome [13] | outcome [14]
